Assay results: PubChem BioAssay AID624330 (Southern Research Specialized Biocontainment Screening …, 2012)
The whole screen tested about 340,000 compounds, of which about 2,100 (0.62%) were called active.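 The calls were made as follows: active = first-screen hits whose inhibition reached a set limit at any dose in the follow-up dose series; inconclusive = inhibition above the set first-screen limit but never retested; inactive = the rest.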 The list is a sample of the results. Measured potencies and affinities stand elsewhere.

Each molecule was assayed against Rac GTPase-activating protein 1 (Homo sapiens) (UniProt Q9H0H5) (assay: blockers of MgcRacGAP-driven Rac1 GTP hydrolysis – biochemical, ADP Hunter fluorescence, primary and confirmatory, confirmation (AID 624330;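 also: fluorescence reports GDP produced by GAP-driven GTP hydrolysis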)). Conditions: MgcRacGAP-stimulated Rac1 GTP hydrolysis, at 30 µM, hits give high values, GST-tagged Rac1 F28L mutant substrate.
Sequence of Rac GTPase-activating protein 1 (Homo sapiens) (Q9H0H5 whole entry, looked up): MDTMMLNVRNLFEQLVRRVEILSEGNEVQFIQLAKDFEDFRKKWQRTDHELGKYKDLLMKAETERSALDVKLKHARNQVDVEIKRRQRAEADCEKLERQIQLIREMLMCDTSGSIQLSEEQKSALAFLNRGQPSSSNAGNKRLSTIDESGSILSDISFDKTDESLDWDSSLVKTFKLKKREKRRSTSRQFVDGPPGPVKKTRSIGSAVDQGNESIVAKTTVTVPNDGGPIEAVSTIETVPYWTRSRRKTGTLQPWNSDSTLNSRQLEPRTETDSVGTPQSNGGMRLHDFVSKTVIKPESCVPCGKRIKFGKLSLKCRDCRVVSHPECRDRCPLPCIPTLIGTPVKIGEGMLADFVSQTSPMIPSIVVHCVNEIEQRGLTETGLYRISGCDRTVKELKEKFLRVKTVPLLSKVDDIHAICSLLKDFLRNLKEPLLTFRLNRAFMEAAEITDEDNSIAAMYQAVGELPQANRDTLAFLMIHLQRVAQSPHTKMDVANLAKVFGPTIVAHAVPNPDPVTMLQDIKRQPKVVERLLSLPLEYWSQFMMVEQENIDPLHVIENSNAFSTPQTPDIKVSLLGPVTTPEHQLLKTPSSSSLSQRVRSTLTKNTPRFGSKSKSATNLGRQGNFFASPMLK

inhibition, inactive:
Cc1ccc(S(=O)(=O)N2CCN(C(=O)Cc3ccc4c(c3)OCCO4)CC2)cc1C 6.6%
CCCCc1ccc(NC(=S)NCCc2ccc(F)cc2)cc1 -17.2%
CCOc1ccc(-n2c(-c3ccco3)nc3c(cnn3-c3ccc(C)cc3)c2=O)cc1 2.66%
Cc1ccc(/C=N/NC(=O)CN(Cc2ccccc2)S(=O)(=O)c2ccc3c(c2)OCCO3)cc1 2.63%
O=C(CN(Cc1ccco1)S(=O)(=O)c1ccccc1)N/N=C/c1ccccc1C(=O)O 8.11%
COc1ccc(/C=N/NC(=O)CN(Cc2ccccc2)S(=O)(=O)c2ccc3c(c2)OCCO3)cc1 7.2%
O=C(CN(Cc1ccco1)S(=O)(=O)c1ccccc1)N/N=C/c1cccc(O)c1 8.45%
CN(C)CCCN=Cc1c(-c2ccccc2)[nH]n(-c2nc3ccccc3s2)c1=O 20.7%
O=C(NCc1ccc2c(c1)OCO2)Nc1cccc(Cl)c1 11.9%
COc1ccc(-c2nc3c(Br)c(N)c(Br)cc3o2)cc1 -0.217%
Nc1ccc2cc3ccccc3cc2c1 17.6%
Clc1ccc2nc3ccccc3cc2c1 2.87%
O=C(Oc1ccc2ccc(O)cc2c1)c1ccccc1Cl 18.6%
Nc1cccc(O)c1 18.5%
CCc1ccc(NC(=O)CSc2nc3ccccc3nc2N2CCCCC2)cc1 6.49%
Oc1ccc(/C=N/n2cnn(Cc3ccccc3Cl)c2=S)c(O)c1 8.66%
O=C(Cc1ccc(Cl)cc1)NNc1c(F)c(F)cc(F)c1F 5.43%
O=C(Cc1ccc(Cl)cc1)c1ccc(O)cc1 9.32%
O=C(Cc1c(F)cccc1Cl)c1ccc(O)cc1O -1.08%
CCN1C(=O)C(C(=O)c2ccccc2)SC1=S (centres undefined) 2.79%
CSc1ncnc2c1ncn2CCCN1CCN(Cc2cccc3ccccc23)CC1 18.8%
O=C(Oc1ccccc1C(=O)Nc1ccccc1)c1ccc(Br)c([N+](=O)[O-])c1 14.5%
CC(=O)Nc1ccc(C(=O)OCC(=O)c2ccc(C)c([N+](=O)[O-])c2)cc1 -0.02%
O=C(c1ccc2snnc2c1)N1CCSCC1 12.5%
COc1ccc(/C=N/N(c2ccccc2)c2ccccc2)cc1O 10.2%
CCOc1ccc(/C=N/N(C)c2ccccc2)cc1OC 8.29%
COc1cc(/C=N/S(=O)(=O)c2ccccc2)cc(OC)c1O 9.73%
COc1ccc(OC)c(/C=N/N(C)c2ccccc2)c1 19.4%
CN(/N=C/c1cc(Br)cc(Br)c1O)c1ccccc1 5.13%
COc1cc(/C=N/N(c2ccccc2)c2ccccc2)ccc1O 21%
Cc1ccc(C(=O)N2CC=C(c3ccccc3)CC2)s1 -2.79%
CCCCN(C(=O)Nc1ccc(Cl)cc1)C1CCN(C(C)=O)CC1 12.3%
Cc1cc(NC(=O)c2ccc([N+](=O)[O-])cc2Cl)ccc1NC(=O)c1ccco1 5.16%
Cc1ccccc1N=Cc1cccc(O)c1O 12.1%
Oc1ccccc1C=Nc1cccc2ccccc12 12.9%
Cc1ccc(N=Cc2cccc(O)c2O)c(C)c1 27.7%
C=CCc1cccc(C=Nc2ccc(Br)cc2)c1O 2.02%
C=CCc1cccc(/C=N/c2ncccc2O)c1O 15.7%
Cc1cccc(N=Cc2ccccc2O)c1C 6.78%
COc1ccc(COCC(O)CN2CCC(CN3C(=O)c4cccc5cccc(c45)C3=O)CC2)cc1OC (centres undefined) 5.74%
O=C(c1cc(=O)c2ccccc2o1)N1CCCc2ccccc21 4.48%
O=C(O)CCCC(=O)Nc1nc2n(n1)C(c1ccc(F)cc1)CC(c1ccc(Cl)cc1)N2 (centres undefined) -3.19%
Brc1ccc(CSc2nccn2-c2ccccc2)cc1 -2.52%
CCOc1ccc(-c2nnc(-c3ccccc3)n2-c2ccccc2)cc1 1.23%
CCOc1ccc(S(=O)(=O)NCCC(=O)OCC(=O)N2CC(=O)Nc3ccccc32)cc1 2.23%
CCN(CC)S(=O)(=O)c1ccc(Cl)c(NC(=O)COC(=O)c2cc(-c3ccccc3Cl)nc3ccccc23)c1 5.1%
CC(C)N(Cc1nccn1C)C(=O)c1ccc2oc(CCCc3ccccc3)nc2c1 -4.5%
COc1ccc(NC(=O)c2cc(-c3ccccc3)oc2C)cc1 8.42%
COc1ccc(NC(=S)c2ccc(N(C)C)cc2)cc1 6.87%
COc1cc(OC)c(C(=O)Nc2ccncc2)cc1OC 6.31%
COc1ccc(NC(=O)Nc2ccc(OC)cc2)cc1 4.31%
Cc1oc(-c2ccccc2)cc1C(=O)Nc1ccccc1 19.3%
COc1cc(C(=O)Nc2ccc(N(C)C)cc2)c([N+](=O)[O-])cc1OC 19.1%
CCOc1ccccc1C(=O)NCC(=O)NCC(C)(C)N1CCOCC1 3.54%
O=C(C1COc2ccccc2O1)N1CCN(c2nc3c(F)cc(F)cc3s2)CC1 (centres undefined) 1.62%
CCOC(=O)C1CCCN(S(=O)(=O)c2c(C)c(C)cc(C)c2C)C1 (centres undefined) 3.51%
COC(=O)C1=C(C(=O)c2ccccc2)C(c2cccs2)n2nnnc2N1 (centres undefined) 12.1%
CCN(c1ccccc1)S(=O)(=O)c1cccc(C(=O)Nc2cccc(C)n2)c1 16.5%
CCC1CCCCN1C(=O)CSc1nc(N)cc(=O)[nH]1 (centres undefined) 9.52%
COc1ccc(C(O)CNc2ccc(C)cc2)cc1 (centres undefined) 12.6%
COc1ccc(Cl)cc1NCCC(O)c1ccc(F)cc1 (centres undefined) 10.5%
Cc1cccc(NC(=O)c2ccc(COc3ccccc3)o2)n1 -1.27%
CC(C)(CC(=O)OCC(=O)Nc1ccccc1F)CC1=NS(=O)(=O)c2ccccc2N1 8.87%
CCOC(=O)C1(CC2CCCCO2)CCN(C(=O)Nc2ccc(C)c(C)c2)CC1 (centres undefined) 8.55%
O=C(NCc1ccccc1)C1=C[C@H](c2csc3ccccc23)C[C@H](OCCCCO)O1 5.83%
COc1cc(/C=N/NC(=O)c2nnn(-c3nonc3N)c2C(C)C)ccc1OCc1ccccc1 12.2%
COc1cc(/C=N/NC(=O)c2c(C)nnn2-c2nonc2N)ccc1O 21.5%
Cc1nonc1C(=O)N/N=C/c1ccc([N+](=O)[O-])o1 6.74%
Cc1nnn(-c2nonc2N)c1C(=O)N/N=C/c1ccccc1O 5.56%
Cc1nonc1C(=O)N/N=C/c1ccncc1 4.44%
Cc1nonc1C(=O)N/N=C/c1ccccc1 7.47%
COc1cccc(/C=N/NC(=O)c2nnn(-c3nonc3N)c2C(C)C)c1 2.84%
Cc1nonc1C(=O)N/N=C/c1cccc(O)c1 5.55%
Cc1cc(NC(=O)COC(=O)c2cc([N+](=O)[O-])ccc2N2CCOCC2)ccc1Br -0.1%
O=C(COc1ccccc1F)NC12CC3CC(CC(C3)C1)C2 9.07%
CCN(CC(=O)Nc1c(F)cccc1F)C(=O)c1ccc(=O)n(C)n1 7.24%
CN(C)CCNC(=O)C(=O)NCC1OCCCN1S(=O)(=O)c1cccs1 (centres undefined) 5.17%
CCN(CC)CCN(CC(=O)Nc1c(C)cc(C)cc1C)C(=O)c1ccccc1 14.8%
CCN(CC)C(=O)CSc1nc2ncc(Br)cc2[nH]1 1.23%
CCCCN(C)C(=O)c1ccc2c(c1)N(CC)C(=O)c1ccccc1S2=O (centres undefined) 7.28%
COc1ccc(/C=N/NC(=O)c2nonc2C)cc1 17.8%
Cc1nonc1C(=O)N/N=C/c1cc2c(cc1Br)OCO2 -12.5%
O=C(N/N=C/c1ccc(O)cc1O)C(=O)N/N=C/c1ccc(O)cc1O 16.7%
COc1ccc(/C=N/NC(=O)c2nonc2N)cc1OC 11.7%
COc1ccnc(N=CNOCc2ccc(Cl)cc2)c1C#N 13.5%
COc1ccc(NS(=O)(=O)c2c(C)[nH]c(=O)[nH]c2=O)cc1OC 8.91%
Cc1cccc(N(C)S(=O)(=O)c2ccc3[nH]cc(C(=O)N4CCOCC4)c(=O)c3c2)c1 -3.07%
CCOC(=O)Cc1nnc(NCc2ccccc2)c2ccccc12 6.91%
Cc1cccc(N(CC(=O)NCC2CCCO2)C(=O)CCC(=O)Nc2cc(C)on2)c1 (centres undefined) 4.72%
COc1cccc(CNc2ccc3c(c2)ncn3C(C)C)c1OC 24.5%
Cn1cnc2cc(NCc3ccccc3Cl)ccc21 26.5%
CC(C)(C)n1cnc2cc(NCc3ccccc3O)ccc21 13.7%
COc1cccc(CNc2ccc3c(c2)nc(C)n3C)c1OC 30.5%
Cc1noc(C)c1NC(=O)Nc1cccc2c1O[C@@H](CN(C)Cc1ccc3c(c1)OCO3)[C@@H](C)CN([C@H](C)CO)C2=O 4.09%
CCN1CCCC1CNC(=O)c1ccc(Sc2ccccc2Cl)c([N+](=O)[O-])c1 (centres undefined) 4.96%
Cc1c(O)ccc2c(CN3CCOCC3)cc(=O)oc12 17.9%
Cc1cc(=O)oc2c(CN3CCCCC3)c(O)ccc12 2.34%
Cc1cc(=O)oc2c(CN3CCCC3)c(O)ccc12 6.69%
Cc1ccc2c(CN3CCOCC3)cc(=O)oc2c1C 3.73%
